From PubChem BioAssay (Tox21) come the findings set out here.

Results filed as inconclusive are left out. Activity calls are given as the source filed them. Unless noted, the call rests on the fitted dose curve.

A short description of assay [1]: Nuclear factor erythroid 2-related factor 2/antioxidant responsive element (Nrf2/ARE) small molecule agonists: luciferase reporter gene qHTS assay in human keratinocytes (AID 1919969; further: nearly all actives have a fitted effect of over 35% in size; further: potency means the concentration at half of the fitted maximal effect). (In general: Reporter assays use an easily measured gene product as a stand-in for the process of interest.)
Assay [2] concerns the target Gonadotropin-releasing hormone receptor (Homo sapiens) (UniProt P30968). In words: Human gonadotropin-releasing hormone receptor (GnRHR) small molecule agonists, calcium flux assay in GnRHR-HEK293 cells (AID 1920063). Further: nearly all actives have a fitted effect of over 35% in size. The essentials:
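Calcium-dye fluorescence, Ex/Em=480/540, recorded every 1 sec over 3 min after compound addition to GnRHR-HEK293 cells. Cells had been seeded 18 hours earlier and dye-loaded for 1 hour at 37 C. Fifteen concentrations, triplicates.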
In general terms: A change in cytosolic calcium serves as a functional read-out for many receptors and channels.

Assay [3] deals with KiSS-1 receptor (Homo sapiens) (UniProt Q969F8). In words: Human kisspeptin (KISS1R) small molecule agonists, calcium flux assay in KISS1R-HEK293 cells (AID 1920064; active means well fitted activation curve with a large enough effect in the repeat runs). The essentials:
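Calcium flux read-out: kinetic fluorescence at Ex/Em=480/540, 1 s intervals over 3 min, after pin-tool compound addition to dye-loaded KISS1R-HEK293 cells. Fifteen concentrations, triplicates.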

A short description of assay [4]: G protein-coupled receptor (GPCR) small molecule agonists, calcium flux assay: HEK293 wild type cell line counter screen (AID 1920065). The method, boiled down:
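Agonist mode; 18 h seeding at 37 C, 1 h dye load at 37 C; compounds pinned from DMSO, ATP as positive control; kinetic fluorescence 480/540 nm, 3 min, 1 s reads; 15 concentrations, triplicate.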

A short description of assay [5]: p53 small molecule agonists, cell-based qHTS assay with rat liver microsomes (AID 1963578). The method, boiled down: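 Agonist mode in p53RE-bla reporter cells, with compounds co-incubated 16 h at 37 C alongside 0.5 mg/mL rat liver microsomes and 0.5 mg/mL NADPH (final), followed by a 2 h LiveBLAzer detection step.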
On the technique in general: In qHTS, concentration-response curves come from the screen itself.

A short description of assay [6]: p53 small molecule agonists, cell-based qHTS assay with human liver microsomes: qHTS cell viability counter screen (AID 1963579). Further: nearly all actives have a fitted effect of over 45% in size. Further: potency means the concentration at half of the fitted maximal effect. The method, boiled down:
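Metabolically activated exposure: compounds, human liver microsomes and NADPH (0.5 mg/mL final apiece) were added to p53RE-bla cells seeded 5 h earlier, left 16 h at 37 C, and then assessed for viability by CellTiter-Glo luminescence.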

A short description of assay [7]: p53 small molecule agonists, cell-based qHTS assay with rat liver microsomes: qHTS cell viability counter screen (AID 1963580). Further: nearly all actives have a fitted effect of over 45% in size. The method, boiled down: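 After the beta-lactamase ratio was read, CellTiter-Glo was added to the same wells and luminescence measured at 30 min; cells had been treated 16 h at 37 C with compounds, rat liver microsomes and NADPH (0.5 mg/mL final each).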

Assay [8] is described as follows: p53 small molecule agonists, cell-based qHTS assay: qHTS cell viability counter screen (AID 1963581). Further: nearly all actives have a fitted effect of over 45% in size. Further: potency means the concentration at half of the fitted maximal effect. The essentials: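 Cytotoxicity read-out: ATP-based luminescence (CellTiter-Glo, 30 min RT) measured in the same wells as the p53 reporter assay, HCT-116 p53RE-bla cells, 16 h compound exposure at 37 C.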
The nature of assay [9]: p53 small molecule agonists, cell-based qHTS assay (AID 1963582; active means well fitted activation curve with a large enough effect in the signal ratio in the repeat runs, not every such curve was filed as active; the % refers to the signal ratio). The method, boiled down:
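Fluorescence intensity read-out of a beta-lactamase reporter under a p53 response element. Cells were exposed to DMSO-dissolved compounds for 16 h at 37 C, then developed with FRET substrate for 2 h at RT.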

Assay [10] in a line: cAMP Responsive Elements (CRE) small molecule agonists, cell-based qHTS assay (AID 1963590). The method, boiled down: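 Beta-lactamase reporter readout: LiveBLAzer B/G FRET substrate, 2 h at room temperature, added after 3 h compound treatment of CRE-bla HEK 293T cells at 37 C/5% CO2.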
Assay [11] has as its target D(2) dopamine receptor (Homo sapiens) (UniProt P14416). In words: Dopamine D2 receptor (DRD2) small molecule agonists, cell-based qHTS assay (AID 1963594). Further: nearly all actives have a fitted effect of over 35% in size. The essentials:
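HEK293 cells stably expressing human DRD2, pre-treated with PDE inhibitor Ro20-1724 (0.1 mM final) and compound 10 min at room temperature, then stimulated with NKH477 (200nM […]) for 30 min. cAMP read by HTRF (665/620 nm).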

For assay [12] the target is unchanged. Put plainly: Dopamine D2 receptor (DRD2) small molecule antagonists, cell-based qHTS assay (AID 1963595; active means well fitted inhibition curve with a large enough effect in the signal ratio in the repeat runs, with a control signal flat; the % refers to the signal ratio; further: potency means the concentration at half of the fitted maximal effect). The method, boiled down:
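HTRF cAMP read-out at 665 and 620 nm emission (340 nm excitation). Antagonist mode: compounds were tested against 12 nM quinpirole in DRD2-HEK293 cells, with 200 nM NKH477 raising cAMP and 0.1 mM Ro20-1724 blocking its breakdown.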

Assay [13] can be described thus: p53 small molecule agonists, cell-based qHTS assay with human liver microsomes (AID 1963577).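 Further: p53 response element beta-lactamase reporter cells with liver microsomes plus NADPH.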 The method, boiled down:
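In this qHTS, p53 response-element beta-lactamase cells receive test compound together with a microsome/NADPH activating system (0.5 mg/mL final each) and are incubated 16 h at 37 C before LiveBLAzer fluorescence detection.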

The target of assay [14] is 5-hydroxytryptamine receptor 2A (Homo sapiens) (UniProt P28223). Put plainly: 5-hydroxytryptamine receptor 2A (HTR2A) small molecule agonists, cell-based qHTS assay (AID 1963587). Further: nearly all actives have a fitted effect of over 30% in size. Further: potency means the concentration at half of the fitted maximal effect. The method, boiled down: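 CHO cells stably expressing human HTR2A, plated 18 h, loaded with calcium dye 1 h at 37 C. Agonist mode: compounds added and intracellular calcium fluorescence recorded kinetically for 2 min at 1 sec intervals.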

Assay [15] deals with Muscarinic acetylcholine receptor M1 (Homo sapiens) (UniProt P11229). Put plainly: Cholinergic receptor muscarinic 1 (CHRM1) small molecule antagonists, cell-based qHTS assay (AID 1963588). Further: nearly all actives have a fitted effect of over 40% in size. Further: potency means the concentration at half of the fitted maximal effect. The essentials: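 Compounds were tested at 15 concentrations in three independent runs. Dye-loaded CHRM1-CHO cells were exposed 5 min at room temperature before stimulation by acetylcholine added at 50nM. Intracellular calcium was read kinetically on FDSS for 3 min.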

Assay [16] has the same target. In words: Cholinergic receptor muscarinic 1 (CHRM1) small molecule agonists, cell-based qHTS assay (AID 1963589). Further: nearly all actives have a fitted effect of over 35% in size. The method, boiled down: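 Calcium flux read-out: kinetic fluorescence at 1 sec intervals after pin-tool compound addition to dye-loaded CHRM1-CHO cells (human M1). Agonist mode; 15 concentrations tested in triplicate independent runs.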
Assay [17] can be described thus: cAMP Responsive Elements (CRE) small molecule antagonists, cell-based qHTS assay (AID 1963591; active means well fitted inhibition curve with a large enough effect in the signal ratio in the repeat runs, not every such curve was filed as active; the % refers to the signal ratio). The essentials: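 HEK293T CRE-bla; 18 h preincubation; compound pin-transfer; NKH477 0.25 uM final, 3 h, 37 C; LiveBLAzer FRET substrate 2 h RT.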
The target of assay [18] is Beta-2 adrenergic receptor (Homo sapiens) (UniProt P07550). In words: Adrenergic beta2 receptor (ADRB2) small molecule antagonists, cell-based qHTS assay (AID 1963592). Further: series mostly up to about 92 µM; nearly all actives have a fitted effect of over 50% in size. The essentials: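 Assay format: CHO-ADRB2 cells, 18-20hr seeding at 37C/5% CO2, then compound plus 1nM isoproterenol agonist mix for 0.5hr RT. Homogeneous time-resolved fluorescence cAMP detection after 1hr, expressed as 665/615 nm ratio.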

Assay [19] addresses 5-hydroxytryptamine receptor 2A (Homo sapiens) (UniProt P28223). Put plainly: 5-hydroxytryptamine receptor 2A (HTR2A) small molecule antagonists, cell-based qHTS assay (AID 1963586). Further: nearly all actives have a fitted effect of over 45% in size. The method, boiled down: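 CHO cells stably expressing human HTR2A were plated for 18 h at 37 C, then loaded with calcium dye for 1 h. Compounds were preincubated 5 min at room temperature before DOI (4 nM solution) was added. Kinetic fluorescence was read for 3 min.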

Sequence of Gonadotropin-releasing hormone receptor (Homo sapiens) (P30968 whole entry, looked up): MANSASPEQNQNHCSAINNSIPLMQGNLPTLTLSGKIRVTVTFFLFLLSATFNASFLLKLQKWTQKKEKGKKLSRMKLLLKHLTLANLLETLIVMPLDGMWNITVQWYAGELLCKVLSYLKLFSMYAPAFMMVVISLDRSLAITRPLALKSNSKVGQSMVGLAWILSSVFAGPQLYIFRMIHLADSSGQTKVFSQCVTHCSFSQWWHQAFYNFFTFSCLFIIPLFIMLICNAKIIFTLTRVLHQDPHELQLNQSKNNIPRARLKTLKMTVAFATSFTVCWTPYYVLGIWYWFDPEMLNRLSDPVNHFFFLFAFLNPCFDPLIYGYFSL
Sequence of KiSS-1 receptor (Homo sapiens) (Q969F8 whole entry, looked up): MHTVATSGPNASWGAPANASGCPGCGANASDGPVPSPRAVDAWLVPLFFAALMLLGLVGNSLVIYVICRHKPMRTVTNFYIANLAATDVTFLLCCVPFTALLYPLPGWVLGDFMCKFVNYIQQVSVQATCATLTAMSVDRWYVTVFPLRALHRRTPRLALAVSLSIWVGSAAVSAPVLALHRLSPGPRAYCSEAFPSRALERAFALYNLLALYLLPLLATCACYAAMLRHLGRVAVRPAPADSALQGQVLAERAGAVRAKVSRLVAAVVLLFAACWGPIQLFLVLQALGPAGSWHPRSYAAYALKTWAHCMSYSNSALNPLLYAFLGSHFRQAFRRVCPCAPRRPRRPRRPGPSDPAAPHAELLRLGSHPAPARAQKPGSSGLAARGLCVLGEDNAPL
Sequence of Muscarinic acetylcholine receptor M1 (Homo sapiens) (P11229 whole entry, looked up): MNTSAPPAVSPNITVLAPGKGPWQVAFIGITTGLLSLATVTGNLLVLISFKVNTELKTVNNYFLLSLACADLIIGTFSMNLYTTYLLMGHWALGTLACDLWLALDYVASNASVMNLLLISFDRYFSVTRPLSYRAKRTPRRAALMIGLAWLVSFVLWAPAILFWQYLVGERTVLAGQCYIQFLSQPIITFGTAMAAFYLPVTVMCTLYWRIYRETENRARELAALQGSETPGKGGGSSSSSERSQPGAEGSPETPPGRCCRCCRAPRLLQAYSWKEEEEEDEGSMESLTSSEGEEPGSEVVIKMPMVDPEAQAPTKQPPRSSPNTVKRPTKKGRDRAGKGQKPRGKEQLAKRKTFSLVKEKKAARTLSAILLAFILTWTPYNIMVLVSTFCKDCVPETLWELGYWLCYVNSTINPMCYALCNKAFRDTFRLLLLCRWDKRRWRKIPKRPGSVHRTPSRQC
Sequence of 5-hydroxytryptamine receptor 2A (Homo sapiens) (P28223 whole entry, looked up): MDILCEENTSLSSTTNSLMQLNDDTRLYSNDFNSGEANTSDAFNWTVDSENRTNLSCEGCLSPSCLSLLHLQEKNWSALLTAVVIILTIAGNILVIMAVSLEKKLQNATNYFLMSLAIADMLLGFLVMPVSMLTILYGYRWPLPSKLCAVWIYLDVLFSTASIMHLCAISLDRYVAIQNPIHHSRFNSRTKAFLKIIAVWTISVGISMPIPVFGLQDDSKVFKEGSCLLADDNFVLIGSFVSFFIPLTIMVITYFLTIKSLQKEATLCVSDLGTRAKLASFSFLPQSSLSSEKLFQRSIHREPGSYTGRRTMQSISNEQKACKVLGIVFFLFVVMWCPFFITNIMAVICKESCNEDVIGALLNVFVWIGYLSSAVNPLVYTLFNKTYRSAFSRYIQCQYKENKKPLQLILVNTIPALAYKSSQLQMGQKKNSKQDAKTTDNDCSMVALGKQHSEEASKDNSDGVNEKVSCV
Sequence of Beta-2 adrenergic receptor (Homo sapiens) (P07550 whole entry, looked up): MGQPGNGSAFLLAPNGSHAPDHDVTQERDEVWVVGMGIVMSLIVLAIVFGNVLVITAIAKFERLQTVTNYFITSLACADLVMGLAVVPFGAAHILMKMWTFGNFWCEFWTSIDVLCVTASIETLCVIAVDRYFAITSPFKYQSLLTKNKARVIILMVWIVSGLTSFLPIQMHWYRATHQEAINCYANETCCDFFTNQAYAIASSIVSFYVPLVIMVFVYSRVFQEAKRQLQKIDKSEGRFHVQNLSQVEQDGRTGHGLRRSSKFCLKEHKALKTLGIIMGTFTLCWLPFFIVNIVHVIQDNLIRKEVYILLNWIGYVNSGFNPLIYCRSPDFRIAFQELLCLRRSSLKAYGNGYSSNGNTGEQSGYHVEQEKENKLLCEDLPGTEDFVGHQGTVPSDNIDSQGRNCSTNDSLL
Sequence of D(2) dopamine receptor (Homo sapiens) (P14416 whole entry, looked up): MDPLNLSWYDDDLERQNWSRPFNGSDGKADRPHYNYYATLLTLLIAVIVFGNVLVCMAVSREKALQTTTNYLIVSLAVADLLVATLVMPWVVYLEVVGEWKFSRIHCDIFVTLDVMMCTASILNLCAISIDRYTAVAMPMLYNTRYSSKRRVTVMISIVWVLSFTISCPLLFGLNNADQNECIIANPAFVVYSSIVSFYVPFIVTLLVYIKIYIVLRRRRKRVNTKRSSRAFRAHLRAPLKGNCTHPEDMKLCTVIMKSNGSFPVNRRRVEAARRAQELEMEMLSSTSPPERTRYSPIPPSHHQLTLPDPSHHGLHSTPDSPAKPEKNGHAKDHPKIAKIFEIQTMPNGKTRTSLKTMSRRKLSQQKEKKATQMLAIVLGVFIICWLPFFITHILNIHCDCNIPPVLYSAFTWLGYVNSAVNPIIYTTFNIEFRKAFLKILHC

With `CN1C[C@H](CNC(=O)OCc2ccccc2)C[C@@H]2c3cccc4c3c(cn4C)C[C@H]21`, the Potency entry in [1], in assay [2], in assay [3], in assay [4], in assay [5] and in assay [6] was “inactive” each time. Moreover, the Potency result in assay [7], in assay [8], in assay [9], in assay [10] and in assay [11] was “inactive” in each case. In addition, the Potency in assay [12] is 10.6 µM (active).

For `CCN1CCCC1CNC(=O)C(O)(c1ccccc1)c1ccccc1` (centres undefined), the Potency result in assay [1], in assay [2], in assay [3], in [4], in [13] and in assay [5] was “inactive” in each case. Besides, the Potency entry in assay [7], in [8], in assay [9], in [16], in assay [10] and in assay [17] was “inactive” in each case. The Potency result in [18], in assay [11] and in assay [12] was “inactive” throughout. Moreover, the Potency in assay [14] was 2.68 µM (active); in assay [15], 0.0918 µM (active).

On to `OC(c1ccc(Cl)cc1)(c1ccc(Cl)cc1)c1cccnc1`, for which the Potency entry in [1], in assay [2], in assay [3], in assay [4], in assay [13] and in [5] was “inactive” throughout. Also, the Potency entry in assay [6], in assay [9], in assay [14], in assay [16], in [10] and in assay [17] was “inactive” in each case. The Potency result in assay [18], in assay [11] and in assay [12] was “inactive” each time. The Potency in assay [15] is 16.8 µM (active).

`Oc1ccc(I)cc1`: the Potency entry in assay [1], in assay [2], in assay [3], in assay [4], in assay [13] and in assay [5] was “inactive” throughout. In addition, the Potency result in assay [6], in assay [7], in assay [9], in [19], in assay [14] and in assay [15] was “inactive” each time. The Potency entry in [16], in assay [10], in assay [17], in [18], in assay [11] and in assay [12] was “inactive” in each case.

For `O=C(Cl)C(Cl)(Cl)Cl`, the Potency result in assay [1], in [2], in assay [3], in [4], in assay [13] and in assay [5] was “inactive” in each case. Moreover, the Potency entry in [6], in assay [7], in assay [9], in [14], in assay [15] and in assay [16] was “inactive” in each case. The Potency result in assay [10], in [17], in assay [11] and in assay [12] was “inactive” throughout.

For `Cc1cc(C)cc(OP(=O)(Oc2cc(C)cc(C)c2)Oc2cc(C)cc(C)c2)c1`, the Potency result in assay [1], in [2], in assay [3], in [4], in assay [13] and in assay [6] was “inactive” throughout. The Potency result in assay [7], in assay [8], in [9], in [19], in assay [14] and in [15] was “inactive” throughout. The Potency result in assay [16], in assay [10], in assay [17], in [18], in [11] and in assay [12] was “inactive” in each case.

`C[C@@H]1O[C@@H](O[C@@H]2C=C3CC[C@@H]4[C@H](CC[C@]5(C)[C@@H](c6ccc(=O)oc6)CC[C@]45O)[C@@]3(C)CC2)[C@H](O)[C@H](O)[C@H]1O`: the Potency in assay [1] is 0.0106 µM (active). Moreover, the Potency entry in assay [2], in assay [3], in assay [4], in assay [13], in assay [5] and in [6] was “inactive” each time. The Potency result in [18], in assay [11] and in assay [12] was “inactive” each time.

Regarding `Oc1ccc(C2(c3ccc(O)cc3)c3ccccc3-c3ccccc32)cc1`, the Potency is 0.969 µM (active) in [1], 32.4 µM (active) in assay [6] and 45.8 µM (active) in assay [8]. Moreover, the Potency entry in assay [2], in assay [3], in [4], in assay [13], in assay [5] and in assay [19] was “inactive” in each case. For the same molecule, the Potency entry in assay [14], in [15] and in assay [18] was “inactive” throughout.
